According to PubChem BioAssay AID651593 (National Center for Advancing Translational Sciences (NCATS), 2012):
Among all 1,100 compounds or so, about 860 (78%) were called active. Another 19% or so got no clear call; they are omitted. So high a share suggests a set chosen from earlier hits. Some of the results follow. Unmarked numbers belong to inactive results. The call rests on the fitted dose curve; in most records, active means well fitted activation curve with a large enough effect; inconclusive means small, poorly fitted or top-dose-only effect; inactive means flat fitted curve, though single readings scatter.

Assay: qHTS of Nrf2 Activators: Hit Validation in Primary Assay; further: nearly all actives have a fitted effect of over 70% in size; on activation: 0% is about no effect
Conditions: Nrf2/ARE reporter cell assay; Potency: activation; series mostly up to 46.1 µM; activation: at the top concentration
Source text: Many diseases have some form of oxidative stress injury and ties to inflammation, causing a host of problems for the patient. The antioxidant response element (ARE) plays an important role in alleviating the harmful effects of oxidative stress. The antioxidant response element (ARE) is a transcriptional regulatory element involved in the activation of genes coding for a number of antioxidant proteins and detoxifying enzymes. These enzymes work in concert to protect tissues from oxidative insults and chemical toxicities in human hepatocytes and immune cells. The protective effects of ARE activation are primarily triggered through Nrf2 (NF-E2-related factor) binding to and activating AREs. It is known that Nrf2 controls the production of over 250 antioxidant and detoxification proteins (Hu et al., 2006), thereby protecting tissues by increasing cellular antioxidant content and suppressing inflammatory signaling pathways. The transcription factor Nrf2 is a central link between oxidative chemicals, such as phenolic antioxidants and electrophilic compounds, and the activation of ARE. Nrf2 levels are constitutively low as a consequence of its interaction with Keap1, which targets its degradation (Zipper and Mulcahy, 2002). Electrophiles react with key cysteine residues in Keap1, releasing Nrf2 and allowing its translocation to the nucleus. Once within the nucleus, Nrf2 complexes with coactivators such as p300, and binds to the AREs to induce gene transcription of cytoprotective enzymes, resulting in the prevention of toxicity. Activation of Nrf2 protects tissues by increasing cellular antioxidant content and suppressing inflammatory signaling pathways. Identifying novel and potent Nrf2 activators by using the AREc32 cell line to detect ARE activation by small molecules will lead to the identification and development of probes to study protective pathways in multiple tissues. These specific probes are essential to study the ARE pathway, and eventually to determine whether this pathway does activate genes that could protect against a host of diseases, including cardiovascular diseases, obesity, diabetes, Alzheimer's, and Parkinson's disease.
This project's aim is to identify novel and potent Nrf2 activators by using the AREc32 cell line to detect ARE activation by small molecules, which will lead to the identification and development of probes to study the ARE pathway.
NIH Chemical Genomics Center [NCGC]
NIH Molecular Libraries Probe Centers Network [MLPCN]
Assay Submitter (PI): Curtis Klaassen, University of Kansas Medical Center
Quantification of ARE activation after compound treatment was measured by the Steady-Glo Luciferase (R) assay system (Promega) in AREc32_fluc stable cells. The Steady-Glo reagent acts by cell lysis and generation of a luminescent signal proportional to ARE activation, through the luciferase reporter in the AREc32 stable cell line. AREc32_fluc cells were harvested from T225 flask and resuspended in phenol red free OPTI-MEM medium with 5% FBS. Then 5 microL of 200,000 cells/mL resuspended cells were dispensed into each well of white, solid bottom, 1536-well tissue culture-treated plates using a Multidrop Combi dispenser. After overnight culture at 37 degrees C with 5% CO2, a total of 23 nL of compounds at 5 selected concentrations from the MLSMR/Sytravon or positive control (40 uM stock of CDDO-IM and 2 mM of tBHQ) in DMSO was transferred to each well of the assay plate using a pintool (Kalypsys, San Diego, CA), and the plates were further incubated at 37 degrees C with 5% CO2 for 24 hours. After that, 2 microL of Steady Glo luminescent substrate mix (Promega) was added to each well. The plate was incubated at room temperature for 30 minutes. The plates were measured on a ViewLux plate reader (PerkinElmer) with clear filter.
Potency means the concentration at half of the fitted maximal effect.

Row | SMILES | Potency | activation [%]
1 | CCn1nc(C(=O)Nc2cccc3ccccc23)c(Cl)c1Cl | 18.4 µM (active) | –
2 | Cc1ccc2nc(N(CCN(C)C)C(=O)/C=C/c3cccs3)sc2c1 | 4.61 µM (active) | –
3 | Fc1ccccc1-c1nc(-c2ccc(Cl)cc2)no1 | 3.26 µM (active) | –
4 | Cc1ccccc1OCC(=O)Nc1ccccc1CO | 6.51 µM (active) | –
5 | COC(=O)c1cc(S(=O)(=O)C(C)C)c(S(C)=O)s1 (stereo not drawn) | 20.6 µM (active) | –
6 | O=C(N/N=C\C=C\c1ccco1)c1cc(-c2ccc3ccccc3c2)n[nH]1 | 8.2 µM (active) | –
7 | COC(=O)c1sccc1NC(=O)c1cccc(OC)c1 | 7.31 µM (active) | –
8 | COc1ccc(O)c(-c2cc(-c3ccc(F)cc3)n[nH]2)c1 | 7.31 µM (active) | –
9 | O=[N+]([O-])c1cccc(-c2nnc(-c3ccccc3)o2)c1 | 7.31 µM (active) | –
10 | COc1ccc(OC)c(NC(=O)C(C#N)=Cc2ccco2)c1 | 6.51 µM (active) | –
11 | O=C(/C=C/c1ccccc1)Nc1ncn[nH]1 | 3.66 µM (active) | –
12 | O=C(/C=C/Nc1ccc(F)cc1)c1cccs1 | 6.51 µM (active) | –
13 | Cc1nc(Nc2ccccc2F)c2oc3ccccc3c2n1 | 2.31 µM (active) | –
14 | COc1ccc(Cl)cc1NC(=O)c1cc(-c2ccco2)on1 | 2.59 µM (active) | –
15 | O=C(Nc1nc2ccccc2[nH]1)c1cccc([N+](=O)[O-])c1 | 2.06 µM (active) | –
16 | c1ccc(-c2nc3c4ccccc4ccn3c2Cc2ccsc2)cc1 | 5.8 µM (active) | –
17 | COc1ccccc1NC(=O)c1cnc(SCC(=O)NCCc2ccccc2)n(C)c1=O | 3.66 µM (active) | –
18 | O=C(Nc1cc(Cl)ccc1-n1cncn1)c1ccco1 | 10.3 µM (active) | –
19 | COC(=O)c1c(NC(=O)/C=C/C(=O)O)sc(C)c1-c1ccc(C(C)C)cc1 | 10.3 µM (active) | –
20 | O=C(/C(C=Nc1cccc(C(F)(F)F)c1)=C(/O)c1ccco1)C(F)(F)F | 11.6 µM (active) | –
21 | Cc1ccc2ccc(C3C(=O)c4ccccc4C3=O)nc2c1 | 1.64 µM (active) | –
22 | Cc1ccc2c(N)c(C(=O)c3ccccc3)sc2n1 | 14.6 µM (active) | –
23 | O=C(Nc1nccc(-c2cccs2)n1)c1cccs1 | 2.59 µM (active) | –
24 | O=C(Nc1nnc(-c2ccccc2F)s1)Nc1ccccc1F | 1.84 µM (active) | –
25 | CCCNc1ccc(-c2nc(-c3ccco3)no2)cc1[N+](=O)[O-] | 2.31 µM (active) | –
26 | O=C(Nc1ccc(F)cc1)c1cc2ccccc2o1 | 3.66 µM (active) | –
27 | CC(/C=N/Nc1nnc2c(n1)[nH]c1ccccc12)=C\c1ccco1 | 10.3 µM (active) | –

Row | SMILES | Potency | activation [%]
28 | O=C(/C=C/c1cccs1)c1ccco1 | 20.6 µM (active) | –
29 | Cc1[nH]c2ccccc2c1N=Nc1ccccc1C(=O)O | 2.59 µM (active) | –
30 | NS(=O)(=O)c1ccc(NC(=O)c2cc(-c3cccs3)nc3ccccc23)cc1 | – | 14.1
31 | O=C(NCCc1ccccn1)c1c(-c2ccsc2)sc2ccccc12 | 2.31 µM (active) | –
32 | O=C(Nc1nnc(-c2cccs2)s1)C1CC1 | 9.2 µM (active) | –
33 | O=C(Nc1nc(=O)c2ccccc2s1)c1ccccc1 | 0.731 µM (active) | –
34 | Cc1cc(C)n(S(=O)(=O)/C=C/c2ccccc2)n1 | 4.61 µM (active) | –
35 | Cc1noc(C)c1COc1ccccc1C(=O)NNC(=O)c1ccccc1F | 3.66 µM (active) | –
36 | O=C(CSc1ccc(-c2ccco2)nn1)N1CCCCCC1 | 0.517 µM (active) | –
37 | Cc1csc2c(=O)sc(NC(=O)c3ccc(F)cc3Cl)nc12 | 2.59 µM (active) | –
38 | CCOc1cc2ccccc2cc1C(=O)Nc1ccccn1 | 3.66 µM (active) | –
39 | O=C1CC(c2ccco2)CC(O)=C1C=Nc1cc(Cl)ccc1O (stereo not drawn) | 4.61 µM (active) | –
40 | Cc1cccc(CC2S/C(=N/N=C/c3ccco3)NC2=O)c1 (stereo not drawn) | 0.206 µM (active) | –
41 | CC(C)(C)C(=O)/C=c1\[nH]c(=O)/c(=C\c2ccccc2F)s1 | 2.31 µM (active) | –
42 | Cn1c(N/N=C/c2cccs2)cc(=O)n(C)c1=O | 2.59 µM (active) | –
43 | Cc1cccc(C)c1NC(=S)NC(=O)c1cccc(Cl)c1 | 3.26 µM (active) | –
44 | COc1ccc(NC(=O)c2cc(-c3cccs3)on2)c(OC)c1 | 1.3 µM (active) | –
45 | CCCc1cc(C(N)=O)c(NC(=O)c2ccco2)s1 | 4.61 µM (active) | –
46 | Cc1cc(Cl)cc2sc(NC(=O)c3ccco3)nc12 | 16.4 µM (active) | –
47 | COc1ccc(N2C(=O)/C(=C\c3ccco3)N=C2SCC(N)=O)cc1Cl | 1.64 µM (active) | –
48 | COc1ccc(-c2cc3ccccc3c(=O)o2)cc1 | 4.61 µM (active) | –
49 | CC(=O)Nc1ccc2nc(NC(=O)c3ccco3)sc2c1 | 4.11 µM (active) | –
50 | CN1C2CCC1/C(=C\c1ccccc1)C(=O)/C2=C\c1ccccc1 | 2.91 µM (active) | –
51 | O=C(Nc1ccccc1)c1nc[nH]c1C(=O)Nc1ccccc1F | – | 17.5
52 | CS(=O)(=O)c1nc(S(=O)(=O)c2ccc(Cl)cc2)c(N2CCOCC2)s1 | 4.11 µM (active) | –
53 | O=[N+]([O-])c1ccccc1C=NNc1ccccc1 | 5.17 µM (active) | –
